In all, about 140,000 sequences were measured (“enrichment ratio after two sorts for PhoP signalling”: median about 0, highest 2% from about 11 on). Many of the other results were omitted from the sample, so the highest values are more common in it than they were.
B1: PhoQ; a variant is named by its letters at X, in order, P23837 (parent)
chain: MKKLLRLFFPLSLRVRFLLATAAVVLVLSLAYGMVALIGYSVSFDKTTFRLLRGESNLFYTLAKWENNKLHVELPENIDKQSPTMTLIYDENGQLLWAQRDVPWLMKMIQPDWLKSNGFHEIEADVNDTSLLLSGDHSIQQQLQEVREDDDDAEMTHSVAVNVYPATSRMPKLTIVVVDTIPVELKSSYMVWSWFIYVLSANLLLVIPLLWVAAWWSLRPIEALAKEVRELEEHNRELLNPATTRELTSLVRNLNRLLKSERERYDKYRTTLTDLTHSLKTPLXXLQXXLRSLRSEKMSVSDAEPVMLEQISRISQQIGYYLHRASMRGGTLLSRELHPVAPLLDNLTSALNKVYQRKGVNISLDISPEISFVGEQNDFVEVMGNVLDNACKYCLEFVEISARQTDEHLYIVVEDDGPGIPLSKREVIFDRGQRVDTLRPGQGVGLAVAREITEQYEGKIVAGESMLGGARMEVIFGRQHSAPKDE

Variants of: B1
Test: enrichment ratio after two sorts for PhoP signalling (ratio (wild type AVST 3.29)); higher = more functional
Conditions: with PhoP (E. coli)
SPTM was tested, and the enrichment ratio was ≤ 0.25.
Work on GGTM yielded an enrichment ratio of 1.63.
In the case of FVNM, the enrichment ratio is reported as ≤ 0.25.
With RGTM the enrichment ratio was ≤ 0.25.
In the case of SPNM, the enrichment ratio is reported as ≤ 0.25.
TGTM was tested, and the enrichment ratio was 15.
In the case of KSTM, the enrichment ratio is reported as ≤ 0.25.
Work on AGTM yielded an enrichment ratio of 16.2.
For DANA, the enrichment ratio was ≤ 0.25.
With MGIR the enrichment ratio was ≤ 0.25.
For PYLL, the enrichment ratio was ≤ 0.25.
With VWQC the enrichment ratio was ≤ 0.25.
KPYK was tested, and the enrichment ratio was ≤ 0.25.
NMSK was tested, and the enrichment ratio was ≤ 0.25.
GWYP was tested, and the enrichment ratio was ≤ 0.25.
With NKWL the enrichment ratio was ≤ 0.25.
YWTA was tested, and the enrichment ratio was ≤ 0.25.
TAYI was tested, and the enrichment ratio was 10.2.
TAPY was tested, and the enrichment ratio was ≤ 0.25.
With NAGY the enrichment ratio was ≤ 0.25.
Work on TAAY yielded an enrichment ratio of 15.7.
With KAGY the enrichment ratio was ≤ 0.25.
With TAGY the enrichment ratio was 34.1.
With NVMG the enrichment ratio was ≤ 0.25.
With SYKQ the enrichment ratio was ≤ 0.25.
With DDMM the enrichment ratio was ≤ 0.25.
FLYG was tested, and the enrichment ratio was ≤ 0.25.
With YCDY the enrichment ratio was ≤ 0.25.
For PSFY, the enrichment ratio was ≤ 0.25.
In the case of WEWY, the enrichment ratio is reported as ≤ 0.25.
In the case of VFIN, the enrichment ratio is reported as ≤ 0.25.
With YVGY the enrichment ratio was ≤ 0.25.
HIQN was tested, and the enrichment ratio was ≤ 0.25.
MNWI gave an enrichment ratio of 6.11.
With MNQN the enrichment ratio was ≤ 0.25.
In the case of MNHG, the enrichment ratio is reported as ≤ 0.25.
For MNWE, the enrichment ratio was 17.9.
For TNWE, the enrichment ratio was ≤ 0.25.
In the case of MNIE, the enrichment ratio is reported as ≤ 0.25.
MNVG was tested, and the enrichment ratio was ≤ 0.25.
With MNWG the enrichment ratio was 15.6.
With MNWN the enrichment ratio was 15.4.
With TSGQ the enrichment ratio was 7.96.
With PQQF the enrichment ratio was ≤ 0.25.
For WRDC, the enrichment ratio was ≤ 0.25.
For TALM, the enrichment ratio was 15.3.
YELS was tested, and the enrichment ratio was 14.9.
Variant WALM has an enrichment ratio of 6.02.
In the case of HALM, the enrichment ratio is reported as 14.3.
In the case of YEWI, the enrichment ratio is reported as ≤ 0.25.
For HPLM, the enrichment ratio was ≤ 0.25.
For YIGM, the enrichment ratio was 0.38.
YILM gave an enrichment ratio of 12.1.
With HYLM the enrichment ratio was ≤ 0.25.
With QPLM the enrichment ratio was ≤ 0.25.
With KALM the enrichment ratio was ≤ 0.25.
For YELA, the enrichment ratio was ≤ 0.25.
For SGGE, the enrichment ratio was ≤ 0.25.
MSWN gave an enrichment ratio of 8.63.
TQHK was tested, and the enrichment ratio was ≤ 0.25.
For KKLF, the enrichment ratio was ≤ 0.25.
For HYYY, the enrichment ratio was ≤ 0.25.
With VMNW the enrichment ratio was ≤ 0.25.
In the case of NFPM, the enrichment ratio is reported as ≤ 0.25.
With MDYM the enrichment ratio was ≤ 0.25.
For TGWM, the enrichment ratio was 0.965.
FLTQ was tested, and the enrichment ratio was ≤ 0.25.
HCKA was tested, and the enrichment ratio was ≤ 0.25.
With FSYE the enrichment ratio was ≤ 0.25.
For VILM, the enrichment ratio was 1.31.
In the case of AKLM, the enrichment ratio is reported as 12.4.
VALM showed an enrichment ratio of 16.8.
With PKLM the enrichment ratio was ≤ 0.25.
YALM gave an enrichment ratio of 12.7.
In the case of WKLM, the enrichment ratio is reported as ≤ 0.25.
NALM gave an enrichment ratio of 5.51.
VLLM gave an enrichment ratio of 0.26.
With YWLM the enrichment ratio was ≤ 0.25.
AALM showed an enrichment ratio of 14.8.
RGGT was tested, and the enrichment ratio was ≤ 0.25.
For TCHA, the enrichment ratio was ≤ 0.25.
In the case of ESLN, the enrichment ratio is reported as ≤ 0.25.
For AYSD, the enrichment ratio was ≤ 0.25.
With WYCA the enrichment ratio was ≤ 0.25.
In the case of QFWH, the enrichment ratio is reported as ≤ 0.25.
In the case of FYES, the enrichment ratio is reported as ≤ 0.25.
For YMRA, the enrichment ratio was ≤ 0.25.
For QDSF, the enrichment ratio was ≤ 0.25.
SHLA showed an enrichment ratio of 3.56.
With SHLM the enrichment ratio was 19.3.
YELF was tested, and the enrichment ratio was 0.264.
With AILM the enrichment ratio was 5.76.
FTLM was tested, and the enrichment ratio was 8.49.
ANLM showed an enrichment ratio of 13.3.
Variant AHLM has an enrichment ratio of 12.1.
Work on YELM yielded an enrichment ratio of 13.8.
With SHGM the enrichment ratio was ≤ 0.25.
In the case of WNLM, the enrichment ratio is reported as ≤ 0.25.
Variant YHLM has an enrichment ratio of 0.877.
With AYLM the enrichment ratio was ≤ 0.25.
Work on ATSH yielded an enrichment ratio of 10.6.
In the case of RYPH, the enrichment ratio is reported as ≤ 0.25.
For VVLY, the enrichment ratio was ≤ 0.25.
In the case of VSDV, the enrichment ratio is reported as ≤ 0.25.
With FWLQ the enrichment ratio was ≤ 0.25.
With ISFK the enrichment ratio was ≤ 0.25.
HFQN was tested, and the enrichment ratio was ≤ 0.25.
For SRTQ, the enrichment ratio was ≤ 0.25.
FDLM was tested, and the enrichment ratio was ≤ 0.25.
For KKLM, the enrichment ratio was ≤ 0.25.
In the case of APLM, the enrichment ratio is reported as ≤ 0.25.
IQLM showed an enrichment ratio of 3.4.
For VHLM, the enrichment ratio was ≤ 0.25.
NHLM was tested, and the enrichment ratio was ≤ 0.25.
TKLM gave an enrichment ratio of 21.3.
AQLM was tested, and the enrichment ratio was 19.4.
ADLM showed an enrichment ratio of 12.7.
With HKLM the enrichment ratio was ≤ 0.25.
In the case of THLM, the enrichment ratio is reported as 12.3.
With FHFT the enrichment ratio was ≤ 0.25.
With HCCR the enrichment ratio was ≤ 0.25.
With PGAV the enrichment ratio was ≤ 0.25.
With DVEF the enrichment ratio was ≤ 0.25.
With FMQW the enrichment ratio was ≤ 0.25.
In the case of QFLI, the enrichment ratio is reported as ≤ 0.25.
For NSRM, the enrichment ratio was ≤ 0.25.
RLVV was tested, and the enrichment ratio was ≤ 0.25.
TNMN was tested, and the enrichment ratio was ≤ 0.25.
Work on TNNN yielded an enrichment ratio of 14.7.
TTNN showed an enrichment ratio of 17.8.
In the case of ITNN, the enrichment ratio is reported as ≤ 0.25.
KCNN was tested, and the enrichment ratio was ≤ 0.25.
For TVNN, the enrichment ratio was 12.7.
SPNN was tested, and the enrichment ratio was ≤ 0.25.
For YTNN, the enrichment ratio was ≤ 0.25.
With TNEN the enrichment ratio was ≤ 0.25.
In the case of PVNN, the enrichment ratio is reported as ≤ 0.25.
Work on TWNN yielded an enrichment ratio of 0.76.
With TNQN the enrichment ratio was 16.8.
With MDAD the enrichment ratio was ≤ 0.25.
For QRKY, the enrichment ratio was ≤ 0.25.
NDMN was tested, and the enrichment ratio was ≤ 0.25.
With EKIL the enrichment ratio was ≤ 0.25.
PHCG was tested, and the enrichment ratio was ≤ 0.25.
For SNES, the enrichment ratio was ≤ 0.25.
With IPVP the enrichment ratio was ≤ 0.25.
MNQH was tested, and the enrichment ratio was ≤ 0.25.
With LTNN the enrichment ratio was ≤ 0.25.
TNQH was tested, and the enrichment ratio was 15.
Work on TDNN yielded an enrichment ratio of 33.6.
For FDNN, the enrichment ratio was ≤ 0.25.
With TNKH the enrichment ratio was ≤ 0.25.
For ISMG, the enrichment ratio was 1.17.

From a collection of fitness landscapes (doi:10.1126/science.1257360)
